For 24 compounds, ΔTm results are on record in ChEMBL document CHEMBL5308504, “Tm Shift (DSF) assay results for EUbOPEN Chemogenomics Library” (2023).

Structures are written as SMILES.

Conditions in all cases: Compound concentration 20.0 uM, Protein concentration 2.0 uM, Result type QC Liability
The target of experiment [1] is Tyrosine-protein kinase ABL1 (Homo sapiens) (UniProt P00519).
The target in experiment [2] is Cyclin-dependent kinase 2 (Homo sapiens) (UniProt P24941).
For experiment [3], the target named is Casein kinase I isoform delta (Homo sapiens) (UniProt P48730).
For experiment [4], the target named is Glycogen synthase kinase-3 beta (Homo sapiens) (UniProt P49841).
Experiment [5] concerns the target Mitogen-activated protein kinase 1 (Homo sapiens) (UniProt P28482).
Experiment [6] deals with T1, Aurora kinase A (Homo sapiens) (UniProt O14965).
T1 sequence (whole entry): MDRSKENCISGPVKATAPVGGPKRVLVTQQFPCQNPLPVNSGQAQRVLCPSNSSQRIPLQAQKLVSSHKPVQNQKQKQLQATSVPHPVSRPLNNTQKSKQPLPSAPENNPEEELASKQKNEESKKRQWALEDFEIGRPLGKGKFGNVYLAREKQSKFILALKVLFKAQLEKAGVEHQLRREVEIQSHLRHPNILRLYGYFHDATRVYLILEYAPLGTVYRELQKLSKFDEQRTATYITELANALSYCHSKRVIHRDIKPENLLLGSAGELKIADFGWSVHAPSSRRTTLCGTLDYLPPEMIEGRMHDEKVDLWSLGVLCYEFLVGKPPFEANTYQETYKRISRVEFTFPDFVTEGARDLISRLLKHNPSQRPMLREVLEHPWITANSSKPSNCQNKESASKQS

Sequence of Mitogen-activated protein kinase 1 (Homo sapiens) (P28482 whole entry): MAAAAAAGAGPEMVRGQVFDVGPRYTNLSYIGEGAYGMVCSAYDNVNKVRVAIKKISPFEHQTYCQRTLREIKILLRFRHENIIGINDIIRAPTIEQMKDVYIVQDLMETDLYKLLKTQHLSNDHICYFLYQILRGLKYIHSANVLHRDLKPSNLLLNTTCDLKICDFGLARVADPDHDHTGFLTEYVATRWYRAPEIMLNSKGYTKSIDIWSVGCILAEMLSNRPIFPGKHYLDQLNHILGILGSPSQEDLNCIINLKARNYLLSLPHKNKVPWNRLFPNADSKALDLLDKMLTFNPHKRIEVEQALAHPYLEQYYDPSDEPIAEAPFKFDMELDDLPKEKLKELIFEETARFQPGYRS
Sequence of Glycogen synthase kinase-3 beta (Homo sapiens) (P49841 whole entry, looked up): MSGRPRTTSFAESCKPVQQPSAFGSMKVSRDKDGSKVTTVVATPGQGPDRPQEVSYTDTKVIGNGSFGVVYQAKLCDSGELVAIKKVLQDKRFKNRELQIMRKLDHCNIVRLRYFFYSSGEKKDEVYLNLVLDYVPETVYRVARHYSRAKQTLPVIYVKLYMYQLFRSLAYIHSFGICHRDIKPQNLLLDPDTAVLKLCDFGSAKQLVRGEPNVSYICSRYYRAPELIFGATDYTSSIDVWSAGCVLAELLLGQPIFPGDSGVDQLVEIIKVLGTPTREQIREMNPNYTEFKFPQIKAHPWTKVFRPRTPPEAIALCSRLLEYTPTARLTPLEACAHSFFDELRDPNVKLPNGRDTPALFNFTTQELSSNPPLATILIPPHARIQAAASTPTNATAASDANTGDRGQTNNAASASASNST
Sequence of Casein kinase I isoform delta (Homo sapiens) (P48730 whole entry, looked up, canonical isoform): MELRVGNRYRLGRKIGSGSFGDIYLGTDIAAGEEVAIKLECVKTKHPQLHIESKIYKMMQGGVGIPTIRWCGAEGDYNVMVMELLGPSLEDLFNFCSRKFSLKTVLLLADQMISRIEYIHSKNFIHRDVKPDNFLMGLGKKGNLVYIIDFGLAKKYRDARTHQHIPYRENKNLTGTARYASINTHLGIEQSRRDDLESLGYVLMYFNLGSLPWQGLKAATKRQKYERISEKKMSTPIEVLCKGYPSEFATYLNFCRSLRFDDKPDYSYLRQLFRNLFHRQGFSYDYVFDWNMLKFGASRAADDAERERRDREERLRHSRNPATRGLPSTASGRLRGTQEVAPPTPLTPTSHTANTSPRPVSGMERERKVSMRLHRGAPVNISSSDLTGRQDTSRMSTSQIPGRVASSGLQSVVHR
Sequence of Tyrosine-protein kinase ABL1 (Homo sapiens) (P00519 whole entry): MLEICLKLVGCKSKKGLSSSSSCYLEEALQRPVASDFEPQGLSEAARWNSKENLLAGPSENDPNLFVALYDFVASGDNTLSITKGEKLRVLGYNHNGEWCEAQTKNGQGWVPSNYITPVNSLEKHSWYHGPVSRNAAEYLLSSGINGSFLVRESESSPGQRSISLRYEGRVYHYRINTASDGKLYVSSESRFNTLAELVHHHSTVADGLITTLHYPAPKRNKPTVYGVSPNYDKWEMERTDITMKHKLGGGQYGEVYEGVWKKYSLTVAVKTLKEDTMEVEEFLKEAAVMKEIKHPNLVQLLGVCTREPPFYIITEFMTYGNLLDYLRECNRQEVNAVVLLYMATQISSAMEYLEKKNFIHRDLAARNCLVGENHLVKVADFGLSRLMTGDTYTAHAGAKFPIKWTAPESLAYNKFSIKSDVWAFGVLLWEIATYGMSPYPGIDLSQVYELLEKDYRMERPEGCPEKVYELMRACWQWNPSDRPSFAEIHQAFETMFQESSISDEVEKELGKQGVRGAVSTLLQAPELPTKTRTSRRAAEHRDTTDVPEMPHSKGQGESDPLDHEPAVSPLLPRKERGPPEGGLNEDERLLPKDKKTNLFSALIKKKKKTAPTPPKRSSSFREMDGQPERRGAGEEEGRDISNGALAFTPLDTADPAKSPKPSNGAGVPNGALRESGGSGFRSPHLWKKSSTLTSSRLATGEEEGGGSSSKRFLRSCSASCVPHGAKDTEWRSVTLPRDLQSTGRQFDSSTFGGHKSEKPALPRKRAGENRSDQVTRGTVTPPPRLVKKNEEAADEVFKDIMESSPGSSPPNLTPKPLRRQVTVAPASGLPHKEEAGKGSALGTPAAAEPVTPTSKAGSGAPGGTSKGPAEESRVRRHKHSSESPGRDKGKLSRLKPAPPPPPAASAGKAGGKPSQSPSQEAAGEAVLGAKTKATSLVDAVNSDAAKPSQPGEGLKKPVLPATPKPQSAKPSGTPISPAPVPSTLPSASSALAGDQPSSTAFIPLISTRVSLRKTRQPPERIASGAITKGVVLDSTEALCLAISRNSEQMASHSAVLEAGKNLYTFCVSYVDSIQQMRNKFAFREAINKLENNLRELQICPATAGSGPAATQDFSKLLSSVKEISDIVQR

A word on the ΔTm: it is the change in melting temperature against a reference sample. Take `O=C(CNCc1cc2ccccc2[nH]1)N[C@H]1CC[C@@H](c2nc3ccccc3[nH]2)CC1`: the thermal shift (ΔTm) was 0.13 °C in experiment [1]; 0.52 °C in experiment [2]; 0.18 °C in experiment [3]; -0.57 °C in experiment [4]; 0.34 °C in experiment [5]; -0.41 °C in experiment [6].
Turning to `CSc1ccc(C(=O)/C=C/c2cc(C)c(OC(C)(C)C(=O)O)c(C)c2)cc1`, the ΔTm turned out to be 1.1 °C in experiment [1]; 0.59 °C in experiment [2]; 0.61 °C in experiment [3]; 0.69 °C in experiment [4]; 0.07 °C in experiment [5]; 4.96 °C in experiment [6].
Consider `CN(C)C(=O)Cn1cc(-c2nc(C3(c4ccc(-c5cnc(N)nc5)cc4)CC3)no2)cn1`, for which the thermal shift (ΔTm) was 0.7 °C in experiment [1]; 0.53 °C in experiment [2]; 0.13 °C in experiment [3]; -0.37 °C in experiment [4]; 0.16 °C in experiment [5]; 1.51 °C in experiment [6].
As for `O=C(Cc1ccccc1[N+](=O)[O-])Nc1ccc(-c2ccc(C(O)(C(F)(F)F)C(F)(F)F)cc2F)cc1`, the ΔTm was 0.67 °C in experiment [1]; 2.11 °C in experiment [2]; -0.86 °C in experiment [3]; -0.71 °C in experiment [4]; -0.87 °C in experiment [5]; -1.59 °C in experiment [6].
`CN(C)[C@H]1C[C@H](n2cnc(-c3ccc(F)cn3)c2-c2ccnc3[nH]ccc23)C1`: the ΔTm in experiment [1] was 0.17 °C; in experiment [2] it was 0.4 °C; in experiment [3] it was 4.93 °C; in experiment [4], -0.83 °C; in experiment [5], 0.21 °C; in experiment [6], -0.76 °C.
Turning to `N#CN1CC[C@@H](C(=O)Nc2nc3c(s2)CN(C(=O)CN=[N+]=[N-])CC3)C1`, the ΔTm in experiment [1] is 0.86 °C; in experiment [2], 0.33 °C; in experiment [3] it was 0.49 °C; in experiment [4] it was -0.33 °C; in experiment [5], 0.62 °C; in experiment [6] it was -0.54 °C.
For the compound `CCOC(=O)Nc1ccc2c(c1)N(C(=O)CN(CC)CC)c1ccccc1CC2`, the ΔTm in experiment [1] is 0.17 °C; in experiment [2], 0.57 °C; in experiment [3], 0.58 °C; in experiment [4], -0.12 °C; in experiment [5], 0.19 °C; in experiment [6], -1.06 °C.
For the compound `Cc1cnc(-c2cnc(NCCNc3ccc(C#N)cn3)nc2-c2ccc(Cl)cc2Cl)[nH]1`, the shift in melting temperature (ΔTm) in experiment [1] was determined as 0.86 °C; in experiment [2] it was 1.98 °C; in experiment [3] it was 1.3 °C; in experiment [4] it was 14.6 °C; in experiment [5], 1.17 °C; in experiment [6], 2.09 °C.
With `CC(C)(C)C(=O)NCc1ccc(Cl)c(C(=O)Nc2ncc[nH]2)c1`, the thermal shift (ΔTm) was 0.08 °C in experiment [1]; 0.44 °C in experiment [2]; -0.14 °C in experiment [3]; 0.45 °C in experiment [4]; -0.01 °C in experiment [5]; -0.18 °C in experiment [6].
`Cc1nccc(COC(=O)N2C[C@@H]3[C@@H](CNC(=O)c4ccc5[nH]nnc5c4)[C@@H]3C2)n1`: the ΔTm was -0.16 °C in experiment [1]; 0.19 °C in experiment [2]; 0.34 °C in experiment [3]; 0.22 °C in experiment [4]; 0.26 °C in experiment [5]; -0.07 °C in experiment [6].
Regarding `CCC(C)(C)CC[C@H](NC(=O)N1CCOCC1)C(=O)NC1(C#N)CCN(C)CC1`, the shift in melting temperature (ΔTm) is -0.14 °C in experiment [1]; 0.95 °C in experiment [2]; 0.34 °C in experiment [3]; 0.11 °C in experiment [4]; 0.54 °C in experiment [5]; 0.69 °C in experiment [6].
With `COc1cc(O)c(C(CC(=O)N2C[C@H](C)C[C@H](C)C2)c2ccc3c(c2)OCO3)c(OC)c1` (some centres undefined), the ΔTm in experiment [1] was found to be 4.29 °C; in experiment [2], 0.29 °C; in experiment [3], 0.17 °C; in experiment [4] it was 1 °C; in experiment [5] it was 0.25 °C; in experiment [6], 0.33 °C.
For `CCN(C)S(=O)(=O)Nc1cccc(-c2ccc3c(NC(=O)C4CC4)n[nH]c3c2)c1`, the thermal shift (ΔTm) in experiment [1] turned out to be 4.16 °C; in experiment [2], 3.52 °C; in experiment [3], 0.06 °C; in experiment [4] it was 3.82 °C; in experiment [5] it was 0.42 °C; in experiment [6], 4.06 °C.
With `C[C@H](CCC(=O)O)[C@H]1CC[C@H]2[C@@H]3[C@H](O)C[C@@H]4C[C@H](O)CC[C@]4(C)[C@H]3C[C@H](O)[C@]12C`, the thermal shift (ΔTm) in experiment [1] was 0.17 °C; in experiment [2], 0.08 °C; in experiment [3], 0.33 °C; in experiment [4], -0.66 °C; in experiment [5], 0.4 °C; in experiment [6], -1.53 °C.
For `Fc1ccc(-c2nc(-c3ccc4ccccc4c3F)[nH]c2-c2ccncc2)cc1`, the shift in melting temperature (ΔTm) in experiment [1] is 4.64 °C; in experiment [2], -0.5 °C; in experiment [3], 4.6 °C; in experiment [4], 8.59 °C; in experiment [5], 0.03 °C; in experiment [6] it was 0.26 °C.
For the compound `CCOC(=O)CS(=O)(=O)c1ccc([C@@H](CO)NC(=O)c2cc3c(Cl)c(Cl)c(C)cc3n2C)cc1`, the ΔTm in experiment [1] is -1.39 °C; in experiment [2], 0.21 °C; in experiment [3], 1.93 °C; in experiment [4], -1.8 °C; in experiment [5] it was 0.66 °C; in experiment [6], -4.67 °C.
In the case of `Cc1cc([N+](=O)[O-])c(NS(=O)(=O)c2cccc(C(=O)O)c2)cc1-c1cccnc1`, the ΔTm in experiment [1] came out at 0.08 °C; in experiment [2], 0.85 °C; in experiment [3], 0.28 °C; in experiment [4], 0.02 °C; in experiment [5] it was 0.58 °C; in experiment [6] it was 0.29 °C.
As to `CCc1nc(-c2cccc(C)c2)c(-c2ccnc(NC(=O)c3ccccc3)c2)s1`, the ΔTm was 1.26 °C in experiment [1]; -1.36 °C in experiment [2]; 4.93 °C in experiment [3]; -1.07 °C in experiment [4]; -0.25 °C in experiment [5]; -1.25 °C in experiment [6].
For `CNC(=O)c1ccc2c(c1)ncn2-c1ccc(CC(=O)OC(C)(C)C)cc1`, the thermal shift (ΔTm) in experiment [1] was 4.4 °C; in experiment [2] it was 0.07 °C; in experiment [3], -0.01 °C; in experiment [4], -0.5 °C; in experiment [5] it was 0.2 °C; in experiment [6], 0.99 °C.
As for `CC/C(=C(\c1ccccc1)c1ccc(OCCN(C)C)cc1)c1ccccc1`, the ΔTm in experiment [1] is -1.51 °C; in experiment [2], -1.86 °C; in experiment [3], 0.3 °C; in experiment [4] it was -1.42 °C; in experiment [5], -0.3 °C; in experiment [6] it was -2.91 °C.
As to `Fc1ccc(Cl)cc1-c1nc(Nc2ccncc2)c2nccnc2n1`, the thermal shift (ΔTm) in experiment [1] is 0.4 °C; in experiment [2], 1.19 °C; in experiment [3], 2.24 °C; in experiment [4], 0.58 °C; in experiment [5] it was 0.56 °C; in experiment [6] it was -0.16 °C.
Take `CC(=O)Oc1ccc2c(c1)[C@@]1(C)CCC[C@](C)(C(=O)OC(=O)[C@@]3(C)CCC[C@]4(C)c5cc(OC(C)=O)ccc5CC[C@@H]34)[C@@H]1CC2`: the ΔTm in experiment [1] is 0.17 °C; in experiment [2], 0.49 °C; in experiment [3], 0.28 °C; in experiment [4] it was -0.85 °C; in experiment [5] it was -2.79 °C; in experiment [6], -1.32 °C.
As for `C[C@H](CCC(=O)O)[C@H]1CC[C@H]2[C@@H]3CC[C@@H]4C[C@H](O)CC[C@]4(C)[C@H]3C[C@H](O)[C@]12C`, the thermal shift (ΔTm) in experiment [1] was -0.07 °C; in experiment [2] it was 0.15 °C; in experiment [3], 0.54 °C; in experiment [4], -0.7 °C; in experiment [5], 0.2 °C; in experiment [6], -0.62 °C.
On to `CN1C(=O)Cc2ccc(-c3ccc(C[C@@H](C#N)NC(=O)[C@@H]4N[C@H]5CC[C@@H]4C5)c(F)c3)cc21`, for which the ΔTm is -0.52 °C in experiment [1]; 0.33 °C in experiment [2]; 0.17 °C in experiment [3]; -0.31 °C in experiment [4]; -0.2 °C in experiment [5]; -0.07 °C in experiment [6].
